The source of these data is PubChem BioAssay (EPA / NIEHS).

Molecules are shown by their SMILES. Values joined by “and” are separate entries in the source; they are usually repeats but may differ in a detail not shown here. Equal entries are not always repeated. Inconclusive results are not listed. The source holds several records for some structures; these can differ, active in one and inactive in another. Active and inactive are the calls of the source. How the source made its calls, unless noted: active means hit-call score of the fitted dose curve at least 0.9, where 1 is the maximum; inactive means score below 0.9. Peptide text beside a SMILES is read from it.

Read-out in one assay: Collagen III, COL3A1 (gene 1281)
The assay is described as follows: BSK_MyoF_CollagenIII: BioMAP Diversity Plus: MyoF Assay for Collagen III Biomarker Activity (AID 2284239). The note with it: primary human lung fibroblasts. Summed up: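 Lung fibroblast culture; 24 h compound exposure; collagen III by ELISA; gain-of-signal fit vs DMSO baseline.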
With `COc1ccc(C(=O)/C(Br)=C\C(=O)O)cc1`, the AC50 was 20 µM (active) and the result was inactive.

`CC=C(C)C(C)=O`: the outcome was inactive.

`CCOC(=O)/C=C\C(=O)OCC`: the outcome was inactive.

As to `CCCCCCC=O`, the result was inactive.

Regarding `CCCCCCOC(=O)CCCCC(=O)OCCCCCC`, the outcome was inactive.

For the compound `CC/C=C\C/C=C\C/C=C\CCCCCCCC(=O)OC`, the AC50 was 10.6 µM (active).

As for `CC(C)CCCCCOC(=O)CS`, the result was inactive.

As to `COC(OC)(C(=O)c1ccccc1)c1ccccc1`, the result was inactive.

In the case of `O=C1CCCCCCCCCCCN1`, the result was inactive.

Consider `CCCCCC1=CCCC1=O`, for which the outcome was inactive.

`CC=C(C)C=CC=C(C)C`: the outcome was inactive.

As to `CCC1(C)C(=O)N(Cl)C(=O)N1Cl` (centres undefined), the outcome was inactive.

Regarding `CCCCCCCCC(CO)CCCCCC` (centres undefined), the outcome was inactive.

Regarding `O=C(O)C(F)(F)C(F)(F)C(F)(F)C(F)(F)C(=O)O`, the result was inactive.

Turning to `CC1=CC=C(C(C)C)CC1`, the outcome was inactive.

Regarding `CC(C)c1cccc(C(C)C)c1N`, the outcome was inactive.

Turning to `C=CC(=O)OCCCCCCCC(C)C`, the result was inactive.

Take `CCCCCCCCCCCC(C)=O`: the outcome was inactive.

On to `CC(c1cc(C(C)(C)C)cc(C(C)(C)C)c1O)c1cc(C(C)(C)C)cc(C(C)(C)C)c1O`, for which the result was inactive.

Regarding `CCCCC1C(=O)N(c2ccccc2)N(c2ccccc2)C1=O`, the outcome was inactive.

As for `CC1(C)CC(O)CC(C)(C)N1[O]`, the result was inactive.

On to `CCNc1nc(NC(C)(C)C)nc(OC)n1`, for which the outcome was inactive.

Test system in a further assay: not listed separately
The assay is described as follows: CCTE_Mundy_HCI_hNP1_Casp3_7: CCTE's Caspase-Glo 3/7 Assay in human neuroprogenitor cells for Apoptosis, Mundy Lab (AID 2284240).
Settings: not given
Summed up:
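Apoptosis is scored by activated caspase-3/7 luminescence in WA09-derived neural progenitor cells, measured 26.5 h after chemical dosing. Values represent gain of signal relative to DMSO vehicle.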
`COC(=O)[C@H](Cc1ccccc1)NC(=O)[C@@H](N)CC(=O)O` (H-Asp-Phe-OMe): the outcome was inactive.

As to `Cc1noc(NS(=O)(=O)c2ccc(N)cc2)c1C`, the result was inactive.

For the compound `Cc1c(C(=O)c2c[nH]n(C)c2=O)ccc(S(C)(=O)=O)c1C1=NOCC1`, the compound was classed as inactive.

Consider `O=C(O)C(F)(F)C(F)(F)C(F)(F)C(F)(F)C(=O)O`, for which the compound was called inactive.

For the compound `CCCCNS(=O)(=O)c1ccccc1`, the call was inactive.

Test system in another assay: not listed separately
The assay is described as follows: CCTE_Mundy_HCI_hNP1_CellTiter: CCTE's Cell Titer-Glo 2 Assay in human neuroprogenitor cells for Viability, Mundy Lab (AID 2284241; active means hit-call score of the fitted dose curve at least 0.9, where 1 is the maximum).
Settings: not given
Summed up: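 Human neural progenitor cells (hNP1, WA09-derived) were plated on poly-L-ornithine/laminin and grown 40 to 44 hours at 37 °C, 5% CO2 before chemical addition. Twenty-four hours later, ATP was measured by CellTiter-Glo luminescence; loss of signal versus DMSO indicates reduced viability.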
Take `COC(=O)[C@H](Cc1ccccc1)NC(=O)[C@@H](N)CC(=O)O` (H-Asp-Phe-OMe): the call was inactive.

In the case of `Cc1noc(NS(=O)(=O)c2ccc(N)cc2)c1C`, the outcome was inactive.

Turning to `Cc1c(C(=O)c2c[nH]n(C)c2=O)ccc(S(C)(=O)=O)c1C1=NOCC1`, the outcome was inactive.

Turning to `O=C(O)C(F)(F)C(F)(F)C(F)(F)C(F)(F)C(=O)O`, the compound was called inactive.

Regarding `CCCCNS(=O)(=O)c1ccccc1`, the compound was called inactive.

Read-out in another assay: Interleukin 17F (IL17F), IL17F (gene 112744)
The assay is described as follows: BSK_BT_xIL17F: BioMAP Diversity Plus: BT Assay for Interleukin 17F (IL17F) Biomarker Activity (AID 2284243). The note with it: primary human B cells with PBMC. Summed up: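 Secreted IL-17F, read on LumineX xMAP beads, was taken as the endpoint. Cultures combined human B cells and peripheral blood mononuclear cells, sampled 24 hours after dosing, with DMSO serving as negative control.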
Turning to `COc1ccc(C(=O)/C(Br)=C\C(=O)O)cc1`, the AC50 is 26.5 µM (active) and 30.2 µM (active).

For `CC=C(C)C(C)=O`, the outcome was inactive.

Turning to `CCOC(=O)/C=C\C(=O)OCC`, the outcome was inactive.

For the compound `CCCCCCC=O`, the result was inactive.

As for `CCCCCCOC(=O)CCCCC(=O)OCCCCCC`, the result was inactive.

Take `CC/C=C\C/C=C\C/C=C\CCCCCCCC(=O)OC`: the AC50 was 15.2 µM (active).

Regarding `CC(C)CCCCCOC(=O)CS`, the outcome was inactive.

Turning to `COC(OC)(C(=O)c1ccccc1)c1ccccc1`, the outcome was inactive.

For the compound `O=C1CCCCCCCCCCCN1`, the outcome was inactive.

In the case of `CCCCCC1=CCCC1=O`, the outcome was inactive.

Turning to `CC=C(C)C=CC=C(C)C`, the AC50 is 24.9 µM (active).

In the case of `CCC1(C)C(=O)N(Cl)C(=O)N1Cl` (centres undefined), the result was inactive.

As to `CCCCCCCCC(CO)CCCCCC` (centres undefined), the outcome was inactive.

In the case of `O=C(O)C(F)(F)C(F)(F)C(F)(F)C(F)(F)C(=O)O`, the outcome was inactive.

With `CC1=CC=C(C(C)C)CC1`, the result was inactive.

With `CC(C)c1cccc(C(C)C)c1N`, the outcome was inactive.

`C=CC(=O)OCCCCCCCC(C)C`: the result was inactive.

`CCCCCCCCCCCC(C)=O`: the result was inactive.

Turning to `CC(c1cc(C(C)(C)C)cc(C(C)(C)C)c1O)c1cc(C(C)(C)C)cc(C(C)(C)C)c1O`, the concentration at half-maximal activity (AC50) was 18.1 µM (active).

With `CCCCC1C(=O)N(c2ccccc2)N(c2ccccc2)C1=O`, the outcome was inactive.

For the compound `CC1(C)CC(O)CC(C)(C)N1[O]`, the outcome was inactive.

On to `CCNc1nc(NC(C)(C)C)nc(OC)n1`, for which the outcome was inactive.

Read-out in another assay: Actin alpha 1 (ACTA1), ACTA1 (gene 58)
The assay is described as follows: BSK_MyoF_ACTA1: BioMAP Diversity Plus: MyoF Assay for Actin alpha 1 (ACTA1) Biomarker Activity (AID 2284244). The note with it: primary human lung fibroblasts. Summed up: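 ELISA read-out of a-SMA in primary human lung fibroblast cultures, 24 h post-dosing. Activity scored in the positive direction versus DMSO baseline.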
Consider `COc1ccc(C(=O)/C(Br)=C\C(=O)O)cc1`, for which the AC50 is 28 µM (active) and 30.3 µM (active).

In the case of `CC=C(C)C(C)=O`, the result was inactive.

For `CCCCCCC=O`, the outcome was inactive.

`O=C1CCCCCCCCCCCN1`: the outcome was inactive.

For `CC=C(C)C=CC=C(C)C`, the result was inactive.

Regarding `CCC1(C)C(=O)N(Cl)C(=O)N1Cl` (centres undefined), the outcome was inactive.

On to `CC(C)c1cccc(C(C)C)c1N`, for which the outcome was inactive.

Take `CC(c1cc(C(C)(C)C)cc(C(C)(C)C)c1O)c1cc(C(C)(C)C)cc(C(C)(C)C)c1O`: the outcome was inactive.

`CC1(C)CC(O)CC(C)(C)N1[O]`: the outcome was inactive.

Read-out in a further assay: Interleukin 2 (IL2), IL2 (gene 3558)
The assay is described as follows: BSK_BT_xIL2: BioMAP Diversity Plus: BT Assay for Interleukin 2 (IL2) Biomarker Activity (AID 2284245). Conditions: primary human B cells with PBMC. Summed up: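 Readout: supernatant IL-2 via Luminex xMAP after 24 h chemical dosing of a B cell/PBMC primary human co-culture. DMSO serves as negative control and baseline; increases in signal were fitted.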
Turning to `COc1ccc(C(=O)/C(Br)=C\C(=O)O)cc1`, the AC50 was 23.2 µM (active) and 20 µM (active).

Take `CC=C(C)C(C)=O`: the result was inactive.

On to `CCOC(=O)/C=C\C(=O)OCC`, for which the result was inactive.

On to `CC/C=C\C/C=C\C/C=C\CCCCCCCC(=O)OC`, for which the AC50 was 27.5 µM (active).

With `CC(C)CCCCCOC(=O)CS`, the outcome was inactive.

Take `CCCCCC1=CCCC1=O`: the result was inactive.

On to `CC1=CC=C(C(C)C)CC1`, for which the result was inactive.

Regarding `CC1(C)CC(O)CC(C)(C)N1[O]`, the outcome was inactive.

Read-out in another assay: Basic fibroblast growth factor (bFGF), FGF2 (gene 2247)
The assay is described as follows: BSK_MyoF_bFGF: BioMAP Diversity Plus: MyoF Assay for Basic fibroblast growth factor (bFGF) Biomarker Activity (AID 2284246). The note with it: primary human lung fibroblasts. Summed up: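 Primary human lung fibroblast culture, 24 h compound exposure; ELISA read-out of bFGF. Positive-direction fit vs DMSO baseline. Cytotoxicity: SRB stain (0.1% SRB, 10% TCA fixation, 560 nm) in parallel wells.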
Consider `COc1ccc(C(=O)/C(Br)=C\C(=O)O)cc1`, for which the outcome was inactive.

In the case of `CC=C(C)C(C)=O`, the outcome was inactive.

On to `CCOC(=O)/C=C\C(=O)OCC`, for which the result was inactive.

With `CCCCCCC=O`, the result was inactive.

As to `CCCCCCOC(=O)CCCCC(=O)OCCCCCC`, the result was inactive.

As to `CC/C=C\C/C=C\C/C=C\CCCCCCCC(=O)OC`, the AC50 was 9.83 µM (active).

With `CC(C)CCCCCOC(=O)CS`, the outcome was inactive.

For the compound `COC(OC)(C(=O)c1ccccc1)c1ccccc1`, the outcome was inactive.

Take `O=C1CCCCCCCCCCCN1`: the result was inactive.

Turning to `CCCCCC1=CCCC1=O`, the result was inactive.

For the compound `CC=C(C)C=CC=C(C)C`, the outcome was inactive.

With `CCC1(C)C(=O)N(Cl)C(=O)N1Cl` (centres undefined), the result was inactive.

As to `CCCCCCCCC(CO)CCCCCC` (centres undefined), the result was inactive.

Take `O=C(O)C(F)(F)C(F)(F)C(F)(F)C(F)(F)C(=O)O`: the result was inactive.

Regarding `CC1=CC=C(C(C)C)CC1`, the result was inactive.

With `CC(C)c1cccc(C(C)C)c1N`, the outcome was inactive.

`C=CC(=O)OCCCCCCCC(C)C`: the outcome was inactive.

`CCCCCCCCCCCC(C)=O`: the outcome was inactive.

Take `CC(c1cc(C(C)(C)C)cc(C(C)(C)C)c1O)c1cc(C(C)(C)C)cc(C(C)(C)C)c1O`: the outcome was inactive.

As to `CCCCC1C(=O)N(c2ccccc2)N(c2ccccc2)C1=O`, the result was inactive.

Consider `CC1(C)CC(O)CC(C)(C)N1[O]`, for which the outcome was inactive.

Turning to `CCNc1nc(NC(C)(C)C)nc(OC)n1`, the outcome was inactive.
